# From PubChem
# NOMO-1 viab: NOMO-1 AML cell viability reduction, primary screen, STK33 inhibitor project, CellTiter-Glo luminescence; 7.5% of 37,000 active; AID 2330, 2010; inhibition, % (no concentration beside the values); NOMO-1 AML viability, 72 h; in the data active means inhibition above about 80%; inconclusive means no clear call, values can overlap the other calls
# MITF inh: inhibitors of MITF, primary screen, MITF inhibitor project, cell-based, luminescence; TRPM1 promoter luciferase, 24 h; inhibition, % (no concentration beside the values); 0.28% of 37,000 active; in the data active means inhibition above about 85%; inconclusive means no clear call, values can overlap the other calls; inactive means below about 68%;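 further: human melanocyte line stably carrying TRPM1 promoter luciferase reporter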
# YB-1 expression: inhibitors of YB-1 gene expression, primary screen, cell-based, fluorescence; U2OS, qRT-PCR YB-1 vs CDIP delta delta Cp, 16 h; active compounds read high; zero = DMSO, each unit about twofold; 0.37% of 30,000 active; delta delta Cp (YB-1 minus CDIP) (no concentration beside the values);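 active means delta delta Cp rounded down to an integer at or above 3, about 3 SD of DMSO wells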;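 further: higher means less YB-1 transcript or more CDIP transcript relative to DMSO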
# PD-1 reverse act: activators reversing PD-1 mediated T-cell inhibition, primary screen, luminescence, primary human CD4 T cells, PD-L1 beads | CellTiter-Glo 96 h | activation, % (test concentration not listed) | 29,000 tested, under 10 active | AID 2316, 2010; call rule not given here;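 further: 0% = median vehicle wells and 100% = positive control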
# U2OS ROS induce: ROS inducers in U2OS cancer cells, primary screen, cell-based, H2DCF-DA fluorescence; U2OS ROS induction; ROS induction (% of piperlongumine), % at 10 µM; 2% of 46,000 active; in the data active means ROS induction above about 79%, passing the limit was not always enough; inconclusive means no clear call, values can overlap the other calls;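 further: 0% = DMSO vehicle median and 100% = reference compound median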
# * = called active by the depositor; ? = inconclusive; · = no result given. This is one part of a sample in which hits are shown more often than they occur.
SMILES,NOMO-1 viab,MITF inh,YB-1 expression,PD-1 reverse act,U2OS ROS induce
O=C(Cn1cnc2scc(-c3cccc([N+](=O)[O-])c3)c2c1=O)Nc1ccc(F)c(Cl)c1,31,66,·,-1,17
COc1ccc(NC(=O)COc2ccccc2[N+](=O)[O-])cc1Cl,22,-56,·,2,-3
CCc1ccc(N2CC(O)(c3ccccc3)[N+]3=C2CCCC3)cc1 (configuration not stated),·,·,·,·,-11
C=C1CC[C@H]2C(=C)CC[C@@]3(O)C(=C)C(=O)O[C@@H]3[C@@H]12,110*,7,0.051,-16,25
Cc1nc(S(=O)(=O)NC[C@@H]2CCCN(Cc3ccc(OCCO)cc3)C2)cn1C,·,·,0.25,·,28
C[C@H]1CN([C@@H](C)CO)C(=O)c2cc(NC(=O)Cc3ccccc3)ccc2O[C@H]1CN(C)Cc1ccc2c(c1)OCO2,95*,-9,0.5,-1,0
O=C(COc1ccccc1Br)N1CCCCC1,·,·,·,·,-5
Cc1noc(C)c1NC(=O)Nc1ccc2c(c1)C(=O)N([C@@H](C)CO)C[C@H](C)[C@@H](CN(C)Cc1ccc(C(=O)Nc3ccccc3N)cc1)O2,-10,-6,0.3,0,11
Cc1ccc(S(=O)(=O)Nc2ccc3c(c2)CC(=O)N([C@@H](C)CO)C[C@H](C)[C@H](CN(C)Cc2ccc(Cl)c(Cl)c2)O3)cc1,71,5,-0.05,1,27
COc1ccc(C(=O)N(Cc2nc(-c3ccc(Cl)cc3)no2)C(C)C)cc1[N+](=O)[O-],27,24,·,-2,6
COc1ccc(-n2cc(-c3ccccc3)c3c(N4CCCCC4)ncnc32)cc1,·,·,·,·,116*
Cc1noc(C)c1S(=O)(=O)Nc1ccc2c(c1)CC(=O)N([C@H](C)CO)C[C@@H](C)[C@@H](CN(C)Cc1ccc(C(=O)Nc3ccccc3N)cc1)O2,100*,4,-0.13,-1,3
C[C@@H]1CN([C@@H](C)CO)C(=O)Cc2cc(NC(=O)Cc3ccccc3)ccc2O[C@@H]1CN(C)Cc1ccc(Cl)c(Cl)c1,108*,37,0.12,-5,54
C[C@@H]1CN([C@@H](C)CO)C(=O)c2cccc(NS(=O)(=O)c3ccccc3)c2O[C@@H]1CN(C)S(=O)(=O)c1cn(C)cn1,-13,-7,0.12,·,-2
O=c1oc(-c2cccnc2)nc2sc3c(c12)CCCCC3,21,-34,-0.039,0,-7
Oc1ccc2ccccc2c1/C=N/N1CCN(Cc2ccccc2)CC1,·,·,·,·,0
COCCOC(=O)N1C(=O)[C@@]2(c3cc(C#CC4(O)CCCCCC4)ccc31)[C@H](C(=O)N1CCN(c3ncccn3)CC1)[C@H]1C(=O)O[C@H](c3ccccc3)[C@H](c3ccccc3)N1[C@@H]2c1ccccc1OCCO,·,·,0.036,·,84*
C[C@@H]1CCCCO[C@H](CN(C)S(=O)(=O)c2ccc(F)cc2)[C@@H](C)CN([C@H](C)CO)C(=O)c2cc(NS(=O)(=O)c3ccc(Cl)cc3)ccc2O1,67,18,-0.17,·,38
C[C@@H]1CN([C@@H](C)CO)C(=O)c2cc(NC(=O)Nc3ccccc3)ccc2O[C@H]1CN(C)Cc1ccc(-c2ccccc2)cc1,112*,16,0.14,-2,20
Cc1nn(CC(=O)Nc2ccc(O)cc2)c(C)c1[N+](=O)[O-],-1,-16,·,0,-11
COc1cc(C(Nc2ccccn2)c2cc(Cl)c3cccnc3c2O)cc(Br)c1O (configuration not stated),48,-3,·,·,·
C[C@H]1CN([C@@H](C)CO)C(=O)Cc2cc(NS(=O)(=O)c3cccs3)ccc2O[C@H]1CN(C)Cc1ccc(C(=O)Nc2ccccc2N)cc1,141*,37,-0.24,-4,40
C[C@H](CO)N1C[C@H](C)[C@H](CN(C)Cc2ccc(Cl)c(Cl)c2)Oc2c(NC(=O)Nc3ccccc3)cccc2C1=O,68,45,0.98,-4,30
C[C@H]1CN([C@@H](C)CO)C(=O)Cc2cc(NC(=O)NC3CCCCC3)ccc2O[C@H]1CN(C)S(=O)(=O)c1ccc(Cl)cc1,128*,45,-0.089,-2,130*
C[C@@H]1CN([C@@H](C)CO)C(=O)c2cc(NS(=O)(=O)c3ccc(F)cc3)ccc2O[C@@H]1CN(C)Cc1ccc(-c2ccccc2)cc1,111*,31,0.023,-3,29
SMILES,NOMO-1 viab,MITF inh,YB-1 expression,PD-1 reverse act,U2OS ROS induce
Cc1ccc(-c2cc(=O)c3ccc4ccccc4c3o2)cc1,·,·,·,·,95*
COc1ccc(S(=O)(=O)Nc2ccc3c(c2)C(=O)N([C@H](C)CO)C[C@H](C)[C@H](CN(C)Cc2ccc(C(F)(F)F)cc2)OCCCC[C@@H](C)O3)cc1,105*,37,0.018,-2,66
COc1ccc(NC(=O)Nc2cccc3c2O[C@@H](CN(C)Cc2ccc(Oc4ccccc4)cc2)[C@H](C)CN([C@@H](C)CO)C3=O)cc1,91*,40,-0.058,-1,29
C[C@@H]1CN([C@@H](C)CO)C(=O)c2cccc(NC(=O)Nc3ccc(C(F)(F)F)cc3)c2O[C@H]1CN(C)Cc1ccc2c(c1)OCO2,85*,66,-0.18,-7,43
O=S(=O)(NCCOc1ccccc1)c1cccc2cccc(Cl)c12,16,31,·,0,-1
Oc1cc(O)cc(/C=C/c2ccc(O)c(O)c2)c1,113*,94*,-0.071,·,7
C[C@H]1CN([C@@H](C)CO)C(=O)c2cc(NC(=O)Nc3ccc(C(F)(F)F)cc3)ccc2O[C@H]1CN(C)Cc1ccc(-c2ccccc2)cc1,117*,10,-0.19,-6,37
COc1ccccc1NC(=O)CNS(=O)(=O)c1ccc(C(C)(C)C)cc1,1,15,·,2,4
COC(=O)c1ccccc1NC(=O)c1cccc(NC(=O)COc2cc(C)c(Cl)c(C)c2)c1C,102*,45,·,·,·
C[C@@H]1CN([C@H](C)CO)C(=O)c2cc(NS(=O)(=O)c3cn(C)cn3)ccc2O[C@H]1CN(C)Cc1ccc(Cl)c(Cl)c1,23,11,0.3,1,5
N#CC1CN(CCc2ccccc2)CN(CCc2ccccc2)C1,111*,19,-0.058,-6,6
Cc1nnc(SCC(=O)c2ccc3c(c2)OCCO3)s1,13,-95,·,0,-6
CC(Oc1ccc(Cl)cc1Cl)C(=O)Nc1cccc(NC(=O)c2ccc(Cl)cc2Cl)c1 (configuration not stated),17,-11,·,1,-6
Cc1ccc(S(=O)(=O)N(C)C[C@@H]2Oc3ccc(NC(=O)Nc4ccccc4)cc3CC(=O)N([C@@H](C)CO)C[C@@H]2C)cc1,124*,35,-0.11,·,6
Cc1cccc(NC(=O)CN(c2cc(Cl)c(Cl)cc2Cl)S(C)(=O)=O)c1,50,16,·,-2,-6
C[C@H](CO)N1C[C@H](C)[C@H](CN(C)Cc2ccc(Cl)c(Cl)c2)Oc2ccc(NC(=O)Nc3ccccc3)cc2C1=O,113*,17,-0.34,0,11
COc1cc(NC(=O)COc2ccccc2[N+](=O)[O-])ccc1NC(=O)c1cccs1,16,-27,·,-2,132*
C[C@H]1CN([C@@H](C)CO)C(=O)c2cc(NC(=O)Nc3ccc(F)cc3)ccc2O[C@H]1CN(C)Cc1ccc(-c2ccccc2)cc1,111*,20,0.24,0,38
